Some test systems named below: SR leukemia; RPMI-8226 leukemia; OVCAR-8 ovarian; OVCAR-5 ovarian; OVCAR-4 ovarian; SK-OV-3 ovarian; IGROV1 ovarian; OVCAR-3 ovarian; HS 578T breast; NCI/ADR-RES ovarian.
Assay in all cases: NCI-60 one-dose screen, 48 h (100 = growth as untreated, 0 = no growth, -100 = all killed)
Common to all, as to conditions: 10 µM unless noted

This is part of a sample that, as a whole, favours compounds with a hit. Of some 83,000 tested, about 20% had one in any assay.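 48-hour exposure, single concentration, 96-well plates; percent growth endpoint where 0 means no net growth. Active: below 10.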 A number with no mark means an inactive call. Active and inactive are the calls of the source.

For the molecule `NC(=O)Nc1ccc(-n2cnc3cc(-c4ccc(O)cc4)ccc32)cc1`, the growth was 88.1% in the assay on SR leukemia; 91.5% in the assay with RPMI-8226 leukemia; 97.4% with OVCAR-8 ovarian; 97.5% with OVCAR-5 ovarian; 89% in the assay with OVCAR-4 ovarian; 137% in the assay on SK-OV-3 ovarian. Besides, the growth in the assay on IGROV1 ovarian is 108%; in the assay with OVCAR-3 ovarian, 108%; in the assay on HS 578T breast, 109%; in the assay with NCI/ADR-RES ovarian, 103%.

As for `COc1cc2c3c(c4c5ccccc5[nH]c4c2c(OC)c1OC)C(=O)N(CCN1CCOCC1)C3=O`, the growth with SR leukemia is 21.5%; in the assay on RPMI-8226 leukemia it was 39.5%; in the assay with OVCAR-8 ovarian, 31%; with OVCAR-5 ovarian it was 99.7%; with OVCAR-4 ovarian, 70%; in the assay on SK-OV-3 ovarian, 83.2%. For the same molecule, the growth in the assay with IGROV1 ovarian is 53.9%; in the assay on OVCAR-3 ovarian it was 76.4%; in the assay with HS 578T breast, 66.6%; with NCI/ADR-RES ovarian, 45.8%.

In the case of `C=C(C)[C@@H]1CC[C@]2(C(=O)N[C@H](CO)Cc3ccccc3)CC[C@]3(C)[C@H](CC[C@@H]4[C@@]5(C)CCCNC(C)(C)[C@@H]5CC[C@]43C)[C@@H]12`, the growth with SR leukemia was -56.8% (active); in the assay on RPMI-8226 leukemia, -49.3% (active); in the assay with OVCAR-8 ovarian it was -76.3% (active); in the assay on OVCAR-5 ovarian, -93.5% (active); in the assay on OVCAR-4 ovarian, -80.9% (active); with SK-OV-3 ovarian, -96.2% (active). Also, the results for the growth in the assay on IGROV1 ovarian, with OVCAR-3 ovarian and in the assay on HS 578T breast were -78.8% (active), -95.9% (active) and -60.5% (active), respectively.

Turning to `Nc1c(C(=O)Nc2ccnc3ccccc23)sc2nc3c(cc12)CN(Cc1ccccc1)CC3`, the growth with SR leukemia was 35.5%; with RPMI-8226 leukemia it was 38.8%; in the assay with OVCAR-8 ovarian, 69.5%; in the assay on OVCAR-5 ovarian, 94.1%; with OVCAR-4 ovarian, 78.6%; in the assay on SK-OV-3 ovarian, 98.9%. In addition, the growth was 86.4% in the assay with IGROV1 ovarian, 85.1% in the assay with OVCAR-3 ovarian and 89.9% with HS 578T breast.

Consider `O=C(CCN1CCCC1)Nc1ccc2c(NCCc3ccccc3)c3ccccc3nc2c1`, for which the growth is -16.1% (active) in the assay with SR leukemia; -41.9% (active) in the assay on RPMI-8226 leukemia; 3.23% (active) in the assay on OVCAR-8 ovarian; 7.44% (active) with OVCAR-5 ovarian; -24.6% (active) in the assay on OVCAR-4 ovarian; -6.92% (active) in the assay on SK-OV-3 ovarian. Besides, the figures for the growth with IGROV1 ovarian, in the assay on OVCAR-3 ovarian and with HS 578T breast were -6.54% (active), -37.8% (active) and -25.1% (active), respectively.

Turning to `CCNC(=O)Oc1ccc(/C(=C(\C)c2ccccc2)c2ccc(OCCN3CCCCC3)cc2)cc1`, the growth in the assay with SR leukemia was 4.98% (active); in the assay with RPMI-8226 leukemia it was 38.7%; in the assay with OVCAR-8 ovarian, 73.6%; in the assay on OVCAR-5 ovarian, 84.8%; in the assay with OVCAR-4 ovarian it was 65.5%; in the assay on SK-OV-3 ovarian, 53.6%. For the same molecule, the growth with IGROV1 ovarian is 79.9%; with OVCAR-3 ovarian, 69.4%; with HS 578T breast, 57.5%.

Turning to `C=C(C)[C@@H]1CC[C@]2(CN)CC[C@]3(C)[C@H](CC[C@@H]4[C@@]5(C)CCCNC(C)(C)[C@@H]5CC[C@]43C)[C@@H]12`, the growth was -38.7% (active) in the assay with SR leukemia; -43.8% (active) in the assay with RPMI-8226 leukemia; -59.6% (active) in the assay on OVCAR-8 ovarian; -23% (active) in the assay on OVCAR-5 ovarian; -70.9% (active) in the assay with OVCAR-4 ovarian; 86.1% in the assay on SK-OV-3 ovarian. Moreover, the growth was -81.9% (active) with IGROV1 ovarian, -85.8% (active) in the assay with OVCAR-3 ovarian and -42.3% (active) in the assay on HS 578T breast.

With `Cn1c(-c2c(N)n(CCCN3CCOCC3)c3nc(C#N)c(C#N)nc23)nc2ccccc21`, the growth with SR leukemia is -57.7% (active); with RPMI-8226 leukemia it was 5.09% (active); in the assay with OVCAR-8 ovarian, 48.1%; with OVCAR-5 ovarian it was 82%; in the assay on OVCAR-4 ovarian, 73.7%; in the assay on SK-OV-3 ovarian, 93.6%. Besides, the growth was 65.6% in the assay on IGROV1 ovarian, 65.5% in the assay on OVCAR-3 ovarian and 94.3% in the assay with HS 578T breast.

Consider `COc1cc(/C=N/NC(=O)c2cnn3c2NC(c2ccccc2)C3)ccc1OCc1ccccc1` (stereo not drawn), for which the growth in the assay with SR leukemia is 0.0936% (active); in the assay with RPMI-8226 leukemia it was 43.7%; with OVCAR-8 ovarian it was 2.7% (active); in the assay with OVCAR-5 ovarian it was 33.2%; with OVCAR-4 ovarian, -21.9% (active); with SK-OV-3 ovarian, 18.9%. Further, the growth in the assay with IGROV1 ovarian was 12.2%; in the assay on OVCAR-3 ovarian it was -63.4% (active); with HS 578T breast, -1.22% (active).

For the molecule `O=S(=O)(NCCNc1nccc(-c2c(-c3cccc(F)c3)nc3sccn23)n1)c1ccc(Cl)cc1`, the growth in the assay with SR leukemia was 40.6%; in the assay with RPMI-8226 leukemia it was 59.4%; in the assay with OVCAR-8 ovarian, 53.6%; in the assay on OVCAR-5 ovarian, 93.3%; in the assay on OVCAR-4 ovarian it was 63.6%; in the assay on SK-OV-3 ovarian, 94.9%. The growth is 15.8% in the assay on IGROV1 ovarian, 65.4% in the assay with OVCAR-3 ovarian, 72.5% in the assay on HS 578T breast and 67.7% in the assay with NCI/ADR-RES ovarian.

Regarding `O=C(/C(=C\c1ccc([N+](=O)[O-])cc1)S(=O)Cc1ccc(F)cc1)c1ccc(F)cc1` (stereo not drawn), the growth in the assay with SR leukemia is 8.47% (active); in the assay with RPMI-8226 leukemia, -37.6% (active); with OVCAR-8 ovarian, 29.3%; with OVCAR-5 ovarian, 40.4%; in the assay with OVCAR-4 ovarian, 45%; with SK-OV-3 ovarian, 103%. The growth is -19.1% (active) in the assay with IGROV1 ovarian, 18.1% in the assay on OVCAR-3 ovarian, 40.9% in the assay on HS 578T breast and 20.7% with NCI/ADR-RES ovarian.

Turning to `CCNC(=O)Oc1ccc(/C(=C(\C)c2ccccc2)c2ccc(OCCCN(C)C)cc2)cc1`, the growth with SR leukemia is 10.2%; in the assay with RPMI-8226 leukemia, 66.6%; with OVCAR-8 ovarian, 86.5%; in the assay on OVCAR-5 ovarian, 81.4%; in the assay on OVCAR-4 ovarian, 84.4%; in the assay with SK-OV-3 ovarian, 80.7%. Further, the growth is 87.5% in the assay on IGROV1 ovarian, 85.3% in the assay with OVCAR-3 ovarian, 57% in the assay with HS 578T breast and 81.6% with NCI/ADR-RES ovarian.

`CC(C)N1C(=O)S/C(=C2/SC(=O)N(C(C)C)C2=O)C1=O`: the growth with SR leukemia is 103%; in the assay on RPMI-8226 leukemia, 93.9%; with OVCAR-8 ovarian it was 104%; with OVCAR-5 ovarian, 101%; in the assay on OVCAR-4 ovarian, 97.4%; in the assay on SK-OV-3 ovarian, 127%. Besides, the growth is 98.9% with IGROV1 ovarian, 106% with OVCAR-3 ovarian, 99.7% in the assay on HS 578T breast and 103% with NCI/ADR-RES ovarian.

For the molecule `O=C(Nc1ccc(Cl)cc1)c1cc(NCc2cc(O)ccc2O)ccc1O`, the growth in the assay on SR leukemia was 9.06% (active); in the assay with RPMI-8226 leukemia it was 4.92% (active); in the assay with OVCAR-8 ovarian it was 70.4%; in the assay with OVCAR-5 ovarian it was 116%; with OVCAR-4 ovarian, 80.5%; in the assay with SK-OV-3 ovarian, 103%. Further, the growth in the assay with IGROV1 ovarian is 84.2%; in the assay with OVCAR-3 ovarian it was 48.8%; in the assay with HS 578T breast it was 90%; with NCI/ADR-RES ovarian, 82.9%.

Values taken from PubChem BioAssay (NCI).
